Laboratory results from PubChem BioAssay AID1159580 (chemical genetic matrix, 2015).
Out of some 5,500 compounds screened, about 2,000 (36%) were called active. Not shown: some 18% with an inconclusive outcome. Cut-off read from the data, not from the text of the source: active = normalized growth mostly below about 0.91 (no sharp cut-off); inconclusive = no clear call, values can overlap the other calls; inactive = mostly above about 0.92. This is one part of the list.

Experiment: chemical genetic growth profiling, strain panel (AID 1159580);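 note: tested at 20 µM; growth read once vehicle control cultures reached saturation at 30 °C; 1 = growth at the plate median or of vehicle wells; lower values mean less growth of the strain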
Settings: growth OD

Measured: normalized growth

CC[C@@]1(O)C[C@H](O[C@H]2C[C@H](N(C)C)[C@H](O)[C@H](C)O2)c2c(cc3c(c2O)C(=O)c2c(O)cccc2C3=O)[C@H]1C(=O)OC
inactive: S. cerevisiae deletion strains, locus YKL068W, hits give low values 0.965 | S. cerevisiae deletion strains, locus YKR026C, strain gcn3, hits give low values 0.945 | S. cerevisiae deletion strains, locus YKR091W, strain srl3, hits give low values 0.945 | S. cerevisiae deletion strains, locus YLL041C, strain sdh2, hits give low values 0.944 | S. cerevisiae deletion strains, locus YLR113W, strain HOG1, hits give low values 1.02 | S. cerevisiae deletion strains, locus YLR258W, strain gsy2, hits give low values 0.929 | S. cerevisiae deletion strains, locus YLR357W, strain rsc2, hits give low values 0.939 | S. cerevisiae deletion strains, locus YLR384C, strain iki3, hits give low values 0.93 | S. cerevisiae deletion strains, locus YML016C, strain PPZ1, hits give low values 0.929 | S. cerevisiae deletion strains, locus YMR125W, strain sto1, hits give low values 1.05 | S. cerevisiae deletion strains, locus YMR263W, strain SAP30, hits give low values 0.92 | S. cerevisiae deletion strains, locus YMR307W, strain GAS1, hits give low values 0.601 | S. cerevisiae deletion strains, locus YNL153C, strain GIM3, hits give low values 0.94 | S. cerevisiae deletion strains, locus YNL183C, strain NPR1, hits give low values 0.926 | S. cerevisiae deletion strains, locus YNL322C, strain KRE1 (second series), hits give low values 0.922 | S. cerevisiae deletion strains, locus YNR049C, strain mso1, hits give low values 0.946 | S. cerevisiae deletion strains, locus YOL012C, strain htz1 0.351 | S. cerevisiae deletion strains, locus YOR001W, strain rrp6, hits give low values 0.934 | S. cerevisiae deletion strains, locus YOR061W, strain CKA2, hits give low values 0.89 | S. cerevisiae deletion strains, locus YOR080W, strain dia2, hits give low values 0.97 | S. cerevisiae deletion strains, locus YOR231W, strain MKK1, hits give low values 0.994 | S. cerevisiae deletion strains, locus YOR290C, strain snf2, hits give low values 0.932 | S. cerevisiae deletion strains, locus YPL078C, strain atp4, hits give low values 0.961 | S. cerevisiae deletion strains, locus YPL106C, strain sse1, hits give low values 1.04 | S. cerevisiae deletion strains, locus YPL256C, strain CLN2, hits give low values 0.963 | S. cerevisiae deletion strains, locus YPR141C, strain kar3, hits give low values 0.935
active: S. cerevisiae deletion strains, locus YKL085W, strain MDH1 (second series), hits give low values 0.914 | S. cerevisiae deletion strains, locus YKL085W, strain MDH1, hits give low values 0.914 | S. cerevisiae deletion strains, locus YKL160W, strain elf1, hits give low values 0.873 | S. cerevisiae deletion strains, locus YKL190W, strain CNB1, hits give low values 0.876 | S. cerevisiae deletion strains, locus YKR001C, strain vps1, hits give low values 0.639 | S. cerevisiae deletion strains, locus YLL001W, strain dnm1, hits give low values 0.869 | S. cerevisiae deletion strains, locus YLL026W, hits give low values 0.908 | S. cerevisiae deletion strains, locus YLR027C, strain aat2, hits give low values 0.877 | S. cerevisiae deletion strains, locus YLR039C, strain RIC1, hits give low values 0.491 | S. cerevisiae deletion strains, locus YLR058C, strain SHM2, hits give low values 0.89 | S. cerevisiae deletion strains, locus YLR102C, strain apc9, hits give low values 0.901 | S. cerevisiae deletion strains, locus YLR221C, strain rsa3, hits give low values 0.855 | S. cerevisiae deletion strains, locus YLR262C, strain YPT6 (second series), hits give low values 0.649 | S. cerevisiae deletion strains, locus YLR262C, strain YPT6, hits give low values 0.462 | S. cerevisiae deletion strains, locus YLR268W, strain sec22, hits give low values 0.691 | S. cerevisiae deletion strains, locus YLR320W, strain mms22, hits give low values 0.245 | S. cerevisiae deletion strains, locus YLR330W, strain CHS5, hits give low values 0.873 | S. cerevisiae deletion strains, locus YLR342W, strain FKS1 (second series), hits give low values 0.769 | S. cerevisiae deletion strains, locus YLR342W, strain FKS1, hits give low values 0.862 | S. cerevisiae deletion strains, locus YLR370C, strain arc18, hits give low values 0.899 | S. cerevisiae deletion strains, locus YLR371W, strain rom2, hits give low values 0.846 | S. cerevisiae deletion strains, locus YLR418C, strain cdc73, hits give low values 0.69 | S. cerevisiae deletion strains, locus YML032C, strain rad52, hits give low values 0.241 | S. cerevisiae deletion strains, locus YML120C, strain ndi1, hits give low values 0.912 | S. cerevisiae deletion strains, locus YML124C, strain tub3, hits give low values 0.9 | S. cerevisiae deletion strains, locus YMR058W, strain fet3, hits give low values 0.818 | S. cerevisiae deletion strains, locus YMR078C, strain ctf18, hits give low values 0.724 | S. cerevisiae deletion strains, locus YMR129W, hits give low values 0.921 | S. cerevisiae deletion strains, locus YMR205C, strain PFK2, hits give low values 0.779 | S. cerevisiae deletion strains, locus YMR223W, strain ubp8, hits give low values 0.838 | S. cerevisiae deletion strains, locus YMR231W, strain pep5, hits give low values 0.918 | S. cerevisiae deletion strains, locus YNL067W, strain RPL9B, hits give low values 0.824 | S. cerevisiae deletion strains, locus YNL071W, strain lat1, hits give low values 0.815 | S. cerevisiae deletion strains, locus YNL209W, strain ssb2, hits give low values 0.871 | S. cerevisiae deletion strains, locus YNL233W, strain BNI4, hits give low values 0.861 | S. cerevisiae deletion strains, locus YNL248C, strain rpa49, hits give low values 0.309 | S. cerevisiae deletion strains, locus YNL250W, strain rad50, hits give low values 0.559 | S. cerevisiae deletion strains, locus YNL271C, strain bni1, hits give low values 0.916 | S. cerevisiae deletion strains, locus YNL298W, strain CLA4, hits give low values 0.898 | S. cerevisiae deletion strains, locus YNL307C, strain MCK1, hits give low values 0.864 | S. cerevisiae deletion strains, locus YNL322C, strain KRE1, hits give low values 0.893 | S. cerevisiae deletion strains, locus YNR052C, strain pop2, hits give low values 0.65 | S. cerevisiae deletion strains, locus YOL006C, strain TOP1, hits give low values 0.198 | S. cerevisiae deletion strains, locus YOL147C, strain pex11, hits give low values 0.837 | S. cerevisiae deletion strains, locus YOR069W, strain VPS5, hits give low values 0.895 | S. cerevisiae deletion strains, locus YOR070C, strain gyp1, hits give low values 0.898 | S. cerevisiae deletion strains, locus YOR083W, strain WHI5, hits give low values 0.81 | S. cerevisiae deletion strains, locus YOR106W, strain vam3, hits give low values 0.672 | S. cerevisiae deletion strains, locus YOR136W, strain idh2, hits give low values 0.894 | S. cerevisiae deletion strains, locus YOR144C, strain elg1, hits give low values 0.857 | S. cerevisiae deletion strains, locus YOR184W, strain ser1, hits give low values 0.591 | S. cerevisiae deletion strains, locus YOR265W, strain rbl2, hits give low values 0.917 | S. cerevisiae deletion strains, locus YOR270C, strain vph1, hits give low values 0.39 | S. cerevisiae deletion strains, locus YOR316C, strain cot1, hits give low values 0.915 | S. cerevisiae deletion strains, locus YPL051W, strain arl3, hits give low values 0.785 | S. cerevisiae deletion strains, locus YPL055C, strain LGE1, hits give low values 0.744 | S. cerevisiae deletion strains, locus YPL240C, strain hsp82, hits give low values 0.92 | S. cerevisiae deletion strains, locus YPL241C, strain CIN2, hits give low values 0.929 | S. cerevisiae deletion strains, locus YPR119W, strain clb2, hits give low values 0.901 | S. cerevisiae deletion strains, locus YPR163C, strain tif3, hits give low values 0.783 | S. cerevisiae deletion strains, locus YPR167C, strain met16, hits give low values 0.882 | S. cerevisiae deletion strains, strain wtn01, hits give low values 0.759 | S. cerevisiae strains, strain wild type, hits give low values 0.841
